D2 ag-1 = activates the human D2 dopamine receptor; activation, % (test concentration not listed); P14416; 360,000 tested, 0.084% active; AID 624465; DiscoveRx PathHunter D2 beta-arrestin, luminescence, 90 min; 100% = 57 uM dopamine signal; in the data active = activation above about 40%; inconclusive = between about 15% and that limit
Target sequence (P14416 whole entry, looked up): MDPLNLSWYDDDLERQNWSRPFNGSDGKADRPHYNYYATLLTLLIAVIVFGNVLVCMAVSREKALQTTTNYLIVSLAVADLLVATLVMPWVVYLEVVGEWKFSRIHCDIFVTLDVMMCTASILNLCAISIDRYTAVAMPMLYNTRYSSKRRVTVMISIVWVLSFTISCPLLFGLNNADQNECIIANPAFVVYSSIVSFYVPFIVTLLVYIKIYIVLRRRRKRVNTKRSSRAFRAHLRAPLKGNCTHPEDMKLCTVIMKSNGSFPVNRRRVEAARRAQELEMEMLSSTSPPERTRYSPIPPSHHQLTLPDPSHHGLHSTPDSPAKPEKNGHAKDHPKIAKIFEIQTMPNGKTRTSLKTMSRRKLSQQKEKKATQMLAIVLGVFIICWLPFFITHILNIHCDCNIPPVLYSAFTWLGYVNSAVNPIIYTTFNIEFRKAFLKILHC
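Agonist mode: compounds alone added to overnight-plated D2 PathHunter cells for 90 min at 37 C, with 57 uM final dopamine (EC100) defining full response. Beta-arrestin recruitment detected by chemiluminescent reagent, read after 1 h at ambient temperature.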
D2 antagonist = antagonizes the human D2 dopamine receptor; P14416; HEK293 TREx D2 cells, calcium flux, dopamine EC80; inhibition, % at 10 µM; 340,000 tested, 2% active; AID 485344; in the data active = inhibition above about 30%; inactive = below that, where a call was filed; also: 0% is about no effect
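Compounds are added to dye-loaded, induced HEK293 T-REx cells coupled to calcium release via D2; after a 3 min kinetic read an EC80 dopamine stimulus is given and fluorescence is recorded for 3 more min.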
D2 PAM-1 = positive allosteric modulators of human D2 dopamine receptor; 360,000 tested, 0.23% active; potentiation, % (concentration not given with the values); DiscoveRx D2 beta-arrestin cells, luminescence, 90 min; 100% = 57 uM dopamine signal; P14416; in the data active = potentiation above about 50%; inconclusive = mostly about 30% to 49%
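PathHunter beta-arrestin assay in DiscoveRx D2 cells. Compounds were added with an EC20 of dopamine (50 nM final) for 90 min at 37 deg C. Luminescence was read 1 h after detection reagent, with 57 uM dopamine as the EC100 control.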
D2 PAM-2 = D2 dopamine receptor (human) potentiation. P14416. HEK293 T-REx D2, calcium flux, EC20 dopamine potentiation. potentiation, % at 10 µM. 340,000 tested, 0.34% active. AID 485347;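 active = potentiation over 3 SD above the plate norm, cut at about 30% in these data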; also: 0% is about no effect
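Potentiation of an EC20 dopamine calcium response is measured in a force-coupled, tetracycline-inducible Hek293 Trex D2 line. Compound-only kinetic reads over 180 s flag agonists before dopamine addition.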
D2 ag-2 = activates the human D2 dopamine receptor. P14416. HEK293 T-REx D2 cells, calcium flux agonist mode. activation, % at 2 µM. 340,000 tested, 0.53% active. AID 485358;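 active = activation over 3 SD above normal in the single-dose calcium agonist read, cut at about 30% in these data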; also: 0% is about no effect
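Tetracycline-induced HEK293 Trex cells with D2 receptor force-coupled to calcium signaling, plated overnight at 30 C and loaded with no-wash calcium dye. Calcium flux read kinetically for 180 s after compound addition; responses flag agonists.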
The depositor's hits bear a star; ? = inconclusive; · = no result given. The list is not random: actives were taken first. Their share in the collection is about 2.4%.

SMILES	D2 ag-1	D2 antagonist	D2 PAM-1	D2 PAM-2	D2 ag-2
Cc1ccccc1C(=O)Nc1ccnn1C1CCN(Cc2ccncc2)CC1	-5	31*	3	-18	1
O=C(Nc1cccc(Cl)c1Cl)c1ccc2c(c1)N(Cc1cccc(Cl)c1)C(=O)c1ccccc1S2=O (stereo not given)	·	·	·	11	-1
O=C(NC1=NCCS1)C12CC3CC(CC(C3)C1)C2	3	50*	-9	-9	0
OCC1(Cc2cccc(F)c2)CCN(Cc2ccc3cccc(F)c3n2)CC1	-3	40*	-12	-19	0
Cc1ccc(NC(=O)C2CCN(S(=O)(=O)c3ccc4c(c3)NC(=O)C(C)S4)CC2)cc1Cl (stereo not given)	0	73*	-1	-14	2
Cc1ccccc1CN1CCC(n2nccc2NC(=O)c2ccc3c(c2)OCO3)CC1	-9	-6	-47	-1	0
Nc1cc(Cl)ccc1C(=O)OCC(=O)NC1CCCCCCC1	4	35*	5	0	0
Cc1cc(C)cc(N2CC(C(=O)OCC(=O)Nc3cc(C)on3)CC2=O)c1 (stereo not given)	-4	15	-5	41*	-1
Cc1cc2cc(CNC(=O)c3cccs3)ccc2n1C	-2	1	-7	-12	52*
COc1ccc(OCC(=O)Nc2ccc3c(c2)nc(CN2CCN(C(C)=O)CC2)n3C)cc1	-3	11	5	4	0
CCC(=O)Nc1nnc(/C=C/c2ccc(OC)cc2)s1	6	35*	1	11	0
Cc1ccc(C)n1CCN1CCN(C(=O)c2ccc(Cl)cc2)CC1	0	9	-34	-17	-2
CCc1ccc(NC(=O)N2CCOc3ccc(Cl)cc32)cc1	·	·	·	6	0
O=c1oc2c(CN3CCCCCC3)c(O)ccc2cc1-c1nc2ccccc2[nH]1	·	14	·	-6	77*
CCS(=O)(=O)c1ncc(Cl)c(C(=O)N2CCN(c3cccc(Cl)c3)CC2)n1	·	·	·	-5	9
Cc1ccc(C)c(Cn2c(=O)n(Cc3ccccc3)c(=O)c3sc4ccccc4c32)c1	·	·	·	-3	0
CN(C)CCn1cnc2c(c1=N)C(c1ccccc1)c1ccc3ccccc3c1O2 (stereo not given)	-3	62*	-16	8	-3
Cc1cc(NS(=O)(=O)c2ccc(NC(=O)c3ccc([N+](=O)[O-])c(Cl)c3)cc2)no1	-2	·	12	·	·
O=C(CCN1CCc2ccccc2C1)Nc1ccccc1	0	57*	-36	-24	0
Cc1ccc(CN2C(=O)CN(C3CCC(C)CC3)C(=O)C2c2ccc(F)cc2)cc1 (stereo not given)	·	·	·	11	0
CC(=O)N1CCc2cc(Br)cc(S(=O)(=O)N3CCN(c4cccc(C)c4)C(C)C3)c21 (stereo not given)	·	·	·	0	0
O=C(COc1ccc2ccccc2c1)NC1CC(=O)N(c2cccc(F)c2)C1 (stereo not given)	·	·	·	9	0
CC(C)c1nn2c(=O)cc(COC(=O)c3ccc(NC(=O)CCc4ccccc4)cc3)nc2s1	·	·	·	-1	2
Cn1c(=O)oc2cc(S(=O)(=O)N3CCOCC3)ccc21	0	46*	21	-13	0
Cc1cccc(NC(=O)Cn2nnc(C(=O)NCc3ccco3)c2N)c1	-4	34*	-4	-6	2
SMILES	D2 ag-1	D2 antagonist	D2 PAM-1	D2 PAM-2	D2 ag-2
COc1cc2c(cc1O)C(Cc1ccc(O)cc1)NCC2 (stereo not given)	-2	74*	-25	-24	0
O=C(C1CC1)N1CCc2cc(Br)cc(S(=O)(=O)N3CCN(c4ccccn4)CC3)c21	-2	46*	10	-1	1
Cc1ccc(NC2CCCN(C(=O)c3cccnc3)C2)cc1C (stereo not given)	3	36*	-4	14	0
O=C(O)CCS(=O)(=O)c1cccc2cccnc12	-1	31*	-18	17	1
O=C(c1cccs1)N1CCN(C(=O)C2CCCO2)CC1 (stereo not given)	-1	37*	-1	-7	7
Cc1sc2ncnc(N3CCN(CCOc4ccc(Cl)cc4)CC3)c2c1C	2	35*	-4	-12	-1
Cc1c(C(=O)N2CCCC2)oc2c1-c1nn(CC(=O)NCCCN3CCCCC3)cc1CC2	1	37*	-30	-6	-1
COc1ccc(COCC(O)CN2CCc3ccccc3C2)cc1OC (stereo not given)	-2	·	-17	·	·
COc1ccc(OCC(=O)Nc2ccc(NC(=O)c3cccs3)cc2)cc1	0	-11	-6	32*	-1
CCCCN(CC)C(=O)Cn1nc(C)c2c(C)n(-c3ccccc3)nc2c1=O	·	·	·	-3	0
CCCNS(=O)(=O)c1ccc(OCC(=O)NCCCOC)cc1	1	30*	-3	-14	1
O=C(Nc1ccc(OC(F)(F)F)cc1)c1cnc2n(c1=O)CCS2	-3	-4	-3	6	0
COc1ccc(C(=O)O/N=C(\N)c2ccncc2)cc1OC	?	1	85*	-3	0
O=C(Nc1ccc(Cl)cc1)c1ccc2ncsc2c1	?	40*	-5	-20	0
COc1ccc(S(=O)(=O)N2CCN(C3CCN(Cc4ccccc4)CC3)CC2)cc1	-3	-17	-15	-4	0
Cc1ccc(CNC(=O)c2cc(=O)c3cc(C)c(C)cc3o2)cc1	·	·	·	-25	-1
Cc1cc(Nc2ccccc2)nn1C(=O)c1ccc([N+](=O)[O-])cc1	4	1	56*	-5	0
Cc1ccc(C)c(NC(=O)Cn2c(=O)n(Cc3ccc4c(c3)OCO4)c(=O)c3oc4ccccc4c32)c1	·	·	·	2	0
CCN(CC)CCNC(=O)c1cc(Cl)c(N)cc1OC	-7	82*	-23	-28	1
CCC(C)c1ccccc1N1CC(C(=O)N2CCN(c3ccccc3)CC2)CC1=O (stereo not given)	-1	·	10	·	·
O=C1Nc2ccccc2Nc2ccccc21	-2	-8	-7	26	1
Nc1cc(C(=O)OCC(=O)Nc2ccc(N3CCOCC3)cc2)ccc1Cl	-2	48*	-2	-6	-1
Cc1ccc(CN2C3CCCC2CC(NC(=O)c2ccc(F)cc2)C3)cc1 (stereo not given)	-2	92*	-18	-21	0
CC(C)OCC(O)CN1CCC(Cc2ccccc2)CC1 (stereo not given)	0	10	-17	-22	1
CSc1cccc(CNC(=O)C2CCC(=O)N(CCCN3CCCC3=O)C2)c1 (stereo not given)	4	86*	-1	-24	0
CC(C)NC[C@H](O)c1ccc(O)c(O)c1	-4	12	-5	9	5
O=C(CCCN1C(=O)/C(=C\c2cccs2)SC1=S)Nc1ccc(C(=O)O)cc1	-3	·	-3	·	·
CCOc1ccc2oc(C(=O)NC3CCN(Cc4ccccc4)CC3)c(C)c2c1	-5	-12	-14	-17	0
CCC(C)NCCOc1ccc(C)cc1[N+](=O)[O-] (stereo not given)	-4	54*	-21	-21	0

Assay outcomes deposited in PubChem by National Center for Advancing Translational Sciences (NCATS).
